Binding signal data for 17 sequences are collected here from publication PMC5700166.

Holding throughout (assay): protein-binding microarray (PBM); PBM: ~300 nM protein, 6 mM HEPES pH 7.8, 80 mM KCl, 0.5 mM EDTA, 0.5 mM EGTA, 6% glycerol, 35 ng/ul poly-dIdC, 1% milk, 1 h, room temperature; Ap Aiptasia and Nv Nematostella (sea anemones) / Co Capsaspora / Aq Amphimedon (sponge) / Dm Drosophila / Hu human; RHD is the Rel homology domain; high values mean tight binding
Holding throughout (details): dsDNA, one strand shown

One experiment concerns the target T1, GST-Ap-NF-kB RHD (Exaiptasia pallida (Aiptasia), UniProt A0A913YAJ5 2-422).
T1 sequence: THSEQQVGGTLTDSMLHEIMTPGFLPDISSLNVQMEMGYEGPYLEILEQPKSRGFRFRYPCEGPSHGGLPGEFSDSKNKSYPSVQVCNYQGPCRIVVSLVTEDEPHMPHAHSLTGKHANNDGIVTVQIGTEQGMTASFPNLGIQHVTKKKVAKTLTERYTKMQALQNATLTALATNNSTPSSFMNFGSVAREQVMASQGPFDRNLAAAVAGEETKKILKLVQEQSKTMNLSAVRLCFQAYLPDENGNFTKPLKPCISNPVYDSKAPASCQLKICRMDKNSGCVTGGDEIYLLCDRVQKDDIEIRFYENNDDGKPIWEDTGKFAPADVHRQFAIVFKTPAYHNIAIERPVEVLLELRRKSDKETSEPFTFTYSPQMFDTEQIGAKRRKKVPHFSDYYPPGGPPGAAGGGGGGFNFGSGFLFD

The target in experiment [1] is T2, GST-Nv-NF-kB (Cys allele) (Nematostella vectensis, UniProt E5G601 2-411).
T2 sequence: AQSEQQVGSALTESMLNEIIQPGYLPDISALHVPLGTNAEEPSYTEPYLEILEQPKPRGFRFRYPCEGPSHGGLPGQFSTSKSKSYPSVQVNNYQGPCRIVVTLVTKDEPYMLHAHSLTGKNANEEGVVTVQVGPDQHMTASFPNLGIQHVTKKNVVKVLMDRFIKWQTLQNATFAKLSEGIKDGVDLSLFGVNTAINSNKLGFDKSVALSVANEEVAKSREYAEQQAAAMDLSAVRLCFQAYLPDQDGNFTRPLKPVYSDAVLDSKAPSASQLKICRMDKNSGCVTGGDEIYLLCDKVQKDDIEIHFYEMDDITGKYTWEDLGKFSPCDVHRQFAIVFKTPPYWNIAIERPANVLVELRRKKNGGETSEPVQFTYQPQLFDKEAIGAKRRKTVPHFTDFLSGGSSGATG

A further experiment addresses T3, GST-Co-NF-kB (Capsaspora owczarzaki, UniProt F1ARL5 200-546).
T3 sequence: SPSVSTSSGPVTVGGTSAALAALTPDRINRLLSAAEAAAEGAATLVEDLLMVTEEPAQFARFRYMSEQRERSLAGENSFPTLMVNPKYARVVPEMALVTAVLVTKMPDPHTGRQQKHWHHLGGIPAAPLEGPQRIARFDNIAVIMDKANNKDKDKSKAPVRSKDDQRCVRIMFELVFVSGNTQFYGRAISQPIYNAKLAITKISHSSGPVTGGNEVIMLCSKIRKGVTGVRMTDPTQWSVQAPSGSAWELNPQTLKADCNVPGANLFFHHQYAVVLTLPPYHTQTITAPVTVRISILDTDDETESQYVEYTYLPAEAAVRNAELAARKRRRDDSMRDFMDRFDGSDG

A further experiment concerns the target T4, GST-Aq-NF-kB (Amphimedon queenslandica, UniProt A9Y5G7 2-389).
T4 sequence: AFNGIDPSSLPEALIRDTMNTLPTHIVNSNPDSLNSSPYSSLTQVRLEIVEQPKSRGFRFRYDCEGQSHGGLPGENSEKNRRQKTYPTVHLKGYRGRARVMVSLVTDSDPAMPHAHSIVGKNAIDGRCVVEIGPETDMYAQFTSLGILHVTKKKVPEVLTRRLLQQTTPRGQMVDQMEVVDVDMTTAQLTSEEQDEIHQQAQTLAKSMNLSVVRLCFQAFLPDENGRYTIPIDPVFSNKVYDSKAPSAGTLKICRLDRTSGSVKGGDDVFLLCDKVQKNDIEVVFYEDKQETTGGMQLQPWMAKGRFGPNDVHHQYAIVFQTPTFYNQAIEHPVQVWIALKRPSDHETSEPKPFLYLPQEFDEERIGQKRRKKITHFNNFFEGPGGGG

Consider “CCGATTAACATCAGGGAAAGGAATGATGTTAATCGGGTCTTGATTCGCTTGACGCTGCTG”, for which the binding signal was determined as 1.83 z-score with GST-Ap-NF-kB RHD, 3.07 z-score in experiment [1], 1.48 z-score in the experiment with GST-Co-NF-kB and 2.97 z-score with GST-Aq-NF-kB.

Take “CCGATTAACATCAATTCCCGTACTGATGTTAATCGGGTCTTGATTCGCTTGACGCTGCTG”: the binding signal in the experiment with GST-Ap-NF-kB RHD is 1.81 z-score; in experiment [1], 2.92 z-score; with GST-Co-NF-kB, 2.55 z-score; with GST-Aq-NF-kB it was 2.81 z-score.

As to “CCGATTAACATCATGCCCGGGAATGATGTTAATCGGGTCTTGATTCGCTTGACGCTGCTG”, the binding signal in the experiment with GST-Ap-NF-kB RHD is 1.55 z-score; in experiment [1], 1.27 z-score; with GST-Co-NF-kB, 3.51 z-score; in the experiment with GST-Aq-NF-kB it was 2.72 z-score.

Regarding “CCGATTAACATCAACTTTCCCAGTGATGTTAATCGGGTCTTGATTCGCTTGACGCTGCTG”, the binding signal with GST-Ap-NF-kB RHD is 1.05 z-score; in experiment [1], 2 z-score; with GST-Co-NF-kB, 3.84 z-score; with GST-Aq-NF-kB it was 3.06 z-score.

Consider “CCGATTAACATCATCAGGGAAAATGATGTTAATCGGGTCTTGATTCGCTTGACGCTGCTG”, for which the binding signal with GST-Ap-NF-kB RHD amounted to 2.12 z-score; in experiment [1] it was 4.35 z-score; with GST-Co-NF-kB, 2.95 z-score; in the experiment with GST-Aq-NF-kB it was 2.95 z-score.

As to “CCGATTAACATCACCTTGGGAAATGATGTTAATCGGGTCTTGATTCGCTTGACGCTGCTG”, the binding signal with GST-Ap-NF-kB RHD is 1.21 z-score; in experiment [1], 1.7 z-score; in the experiment with GST-Co-NF-kB, 2.79 z-score; with GST-Aq-NF-kB, 1.62 z-score.

On to “CCGATTAACATCAGACTGGGAAATGATGTTAATCGGGTCTTGATTCGCTTGACGCTGCTG”, for which the binding signal was 1.4 z-score with GST-Ap-NF-kB RHD, 1.92 z-score in experiment [1], 3.05 z-score in the experiment with GST-Co-NF-kB and 1.18 z-score with GST-Aq-NF-kB.

Take “CCGATTAACATCAACATGGGAAATGATGTTAATCGGGTCTTGATTCGCTTGACGCTGCTG”: the binding signal with GST-Ap-NF-kB RHD was 1.54 z-score; in experiment [1], 2.51 z-score; in the experiment with GST-Co-NF-kB, 1.82 z-score; with GST-Aq-NF-kB, 1.66 z-score.

Regarding “CCGATTAACATCAGGGAAAAGAATGATGTTAATCGGGTCTTGATTCGCTTGACGCTGCTG”, the binding signal amounted to 2.43 z-score with GST-Ap-NF-kB RHD, 4.22 z-score in experiment [1], 2.97 z-score with GST-Co-NF-kB and 3.22 z-score with GST-Aq-NF-kB.

“CCGATTAACATCACCCACTTCCCTGATGTTAATCGGGTCTTGATTCGCTTGACGCTGCTG”: the binding signal was determined as 1.06 z-score with GST-Ap-NF-kB RHD, 1.67 z-score in experiment [1], 1.4 z-score with GST-Co-NF-kB and 1.65 z-score with GST-Aq-NF-kB.

As to “CCGATTAACATCAATCGGGAAATTGATGTTAATCGGGTCTTGATTCGCTTGACGCTGCTG”, the binding signal in the experiment with GST-Ap-NF-kB RHD was 1.3 z-score; in experiment [1] it was 3.45 z-score; with GST-Co-NF-kB, 2.19 z-score; in the experiment with GST-Aq-NF-kB it was 2.1 z-score.

Regarding “CCGATTAACATCATGGAGGGAGGTGATGTTAATCGGGTCTTGATTCGCTTGACGCTGCTG”, the binding signal with GST-Ap-NF-kB RHD amounted to 1.29 z-score; in experiment [1] it was 1.62 z-score; with GST-Co-NF-kB, 1.14 z-score; in the experiment with GST-Aq-NF-kB, 1.34 z-score.

For “CCGATTAACATCAAATCGGGAAATGATGTTAATCGGGTCTTGATTCGCTTGACGCTGCTG”, the binding signal came out at 1.42 z-score with GST-Ap-NF-kB RHD, 3.49 z-score in experiment [1], 2 z-score with GST-Co-NF-kB and 1.61 z-score with GST-Aq-NF-kB.

On to “CCGATTAACATCACCCAGTTCCCTGATGTTAATCGGGTCTTGATTCGCTTGACGCTGCTG”, for which the binding signal with GST-Ap-NF-kB RHD stood at 1.22 z-score; in experiment [1], 1.21 z-score; in the experiment with GST-Co-NF-kB, 1.44 z-score; in the experiment with GST-Aq-NF-kB it was 1.7 z-score.

As to “CCGATTAACATCACGGTGGGAAATGATGTTAATCGGGTCTTGATTCGCTTGACGCTGCTG”, the binding signal amounted to 2.05 z-score with GST-Ap-NF-kB RHD, 2.39 z-score in experiment [1], 2.77 z-score with GST-Co-NF-kB and 1.94 z-score with GST-Aq-NF-kB.

Consider “CCGATTAACATCACCGCTTCCCTTGATGTTAATCGGGTCTTGATTCGCTTGACGCTGCTG”, for which the binding signal with GST-Ap-NF-kB RHD was 1.62 z-score; in experiment [1] it was 1.86 z-score; with GST-Co-NF-kB, 1.46 z-score; in the experiment with GST-Aq-NF-kB, 2 z-score.

Turning to “CCGATTAACATCAACATGGGAATTGATGTTAATCGGGTCTTGATTCGCTTGACGCTGCTG”, the binding signal came out at 1.01 z-score with GST-Ap-NF-kB RHD, 2.42 z-score in experiment [1], 1.5 z-score in the experiment with GST-Co-NF-kB and 1.89 z-score with GST-Aq-NF-kB.
